# Experimental data taken from PubChem BioAssay (EPA / NIEHS).
# Activity calls are given as the source filed them. How the source made its calls: active means hit-call score of the fitted dose curve at least 0.9, where 1 is the maximum; inactive means score below 0.9.
# Experiment: ATG_TGFb_CIS: Attagene CIS-FACTORIAL HepG2 Assay for human Transforming Growth Factor (TGF) (AID 2282967)
# Settings: HepG2 Attagene CIS TGFb reporter, mRNA transcription; actives raise or lower the signal
# Experimental: ATG_CIS is a cell-based, multiplexed-readout assay that uses HepG2, a human liver cell line, with measurements taken at 24 hours after chemical dosing in a 24-well plate.ATG_TGFb_CIS is one of 52 assay component(s) measured or calculated from the ATG_CIS assay. It is designed to make measurements of mRNA induction, a form of inducible reporter, as detected with fluorescence intensity signals by Reverse transcription polymerase chain reaction (RT-PCR) and Capillary electrophoresis technology.Data from the assay component ATG_TGFb_CIS was analyzed into 1 assay endpoint. This assay endpoint, ATG_TGFb_CIS, was analyzed with bidirectional fitting relative to DMSO as the negative control and baseline of activity. Using a type of inducible reporter, measures of mRNA for gain or loss-of-signal activity can be used to understand the reporter gene at the transcription factor-level as they relate to the gene TGFB1. Furthermore, this assay endpoint can be referred to as a primary readout, because this assay has produced multiple assay endpoints where this one serves a reporter gene function. To generalize the intended target to other relatable targets, this assay endpoint is annotated to the growth factor intended target family, where the subfamily is transforming growth factor beta.
# Human liver HepG2 cells are transiently transfected with multiple reporter transcription units (MRTUs) in 6-well plates using FuGene 6 reagent (Roche; 3 ml FuGene/1 mg DNA). The MRTU constructs are regulated by a cis-regulating element (promoter). […] A major difference between the CIS and TRANS system is that in CIS activities of endogenous TFs are measured, whereas the TRANS assay evaluates changes in activities of exogenous, chimeric NR-Gal4 proteins. […] At the end of 24 hour incubation, total RNA was isolated using TriZol reagent (Invitrogen). The isolated RNA is then reverse-transcribed using oligo(dT) primer and Mo-MLV reverse transcriptase (Invitrogen) with DNAse I (Ambion) treatment for 30 min. The one-tenth of the produced cDNA was amplified by PCR using Taq DNA polymerase (Invitrogen) and two reporter sequence-specific primers. The PCR products were fluorescently labeled by primer extension with 6-arboxyfluorescein (6-FAM) 5'-labeled reporter sequence-specific primer (2 min at 95 C, 20 s at 68 C and 10 min at 72 C) and these products were digested with 5U of HpaI (New England Biolabs) for 2h at 37 C. The fragments were purified using Qiaquick PCR columns (Qiagen), analyzed on an ABI 3130xL genetic analyzer (Applied Biosystems) with peak positions identified by using a set of X-rhodamine (ROX)-labeled MapMarker1000 molecular weight standards (BioVentures). The raw capillary electrophoresis data was processed using Attagraph software (Attagene).
row,SMILES,outcome
1,CCN(CC)c1ccc2c(c1)Oc1cc(N(CC)CC)ccc1C21OC(=O)c2ccccc21,inactive
2,O=C=NCc1cccc(CN=C=O)c1,inactive
3,C[C@]12CC[C@H]3C(=CCc4cc(O)ccc43)[C@@H]1CCC2=O,inactive
4,O=C(O)CCC(F)(F)C(F)(F)C(F)(F)F,inactive
5,CCC(Cc1c(I)cc(I)c(N)c1I)C(=O)O (stereo not given),inactive
6,CC1=CC2C3C=CC(C3)C2C1C (stereo not given),inactive
7,Cc1ccc(O)cn1,inactive
8,NC(=O)C(F)(F)C(F)(F)C(F)(F)C(F)(F)C(N)=O,inactive
9,Cc1cnccn1,inactive
10,O=c1[nH]cccc1O,inactive
11,CCN(CC)c1ccc(N=Nc2ccccc2)cc1,inactive
12,NC(=O)C(F)(F)C(F)(F)C(F)(F)C(F)F,inactive
13,C=CCOC(=O)CC(C)C,inactive
14,CCN(CC)c1ccc(C=O)c(O)c1,inactive
15,CC(C)OC(=O)COc1ccc(Cl)cc1Cl,inactive
16,Nc1cc([N+](=O)[O-])cc(Cl)c1O,inactive
17,OCC(O)CC(F)(F)C(F)(F)C(F)(F)C(F)(F)F (stereo not given),inactive
18,CNS(=O)(=O)C(F)(F)C(F)(F)C(F)(F)C(F)(F)C(F)(F)C(F)(F)C(F)(F)C(F)(F)F,inactive
19,CCCCCCCC/C=C\CCCCCCCC(=O)OCC(O)CO (stereo not given),inactive
20,CCN(CCO)S(=O)(=O)C(F)(F)C(F)(F)C(F)(F)C(F)(F)C(F)(F)C(F)(F)C(F)(F)C(F)(F)F,inactive

row,SMILES,outcome
1,O=C1OC(=O)c2ccc3c4c(ccc1c24)C(=O)OC3=O,inactive
2,CCCC(=O)OCC(COC(=O)CCC)OC(=O)CCC,inactive
3,COC(=O)c1ccc(C=O)cc1,inactive
4,FC(F)(F)C(F)(F)C(F)(F)C(F)(F)C(F)(F)C(F)(F)CC[Si](Cl)(Cl)Cl,inactive
5,CC(C)(C)c1cc(Cc2cc(C(C)(C)C)c(O)c(C(C)(C)C)c2)cc(C(C)(C)C)c1O,inactive
6,Cc1ccc(S(=O)(=O)C(I)I)cc1,inactive
7,CC(C)OC=O,inactive
8,O=S(=O)(Cl)C(F)(F)C(F)(F)C(F)(F)C(F)(F)C(F)(F)C(F)(F)C(F)(F)C(F)(F)F,inactive
9,CCOCOCC,inactive
10,C=CC(=O)OCC(F)(F)C(F)(F)C(F)(F)C(F)(F)C(F)(F)C(F)(F)C(F)(F)C(F)F,inactive
11,O=C(Cl)c1ccc(Cl)cc1Cl,inactive
12,O=C1C=CC(=O)N1c1ccccc1,inactive
13,Cc1ccc(O)c(-n2nc3ccccc3n2)c1,inactive
14,CC(C)=CCCC(C)O (stereo not given),inactive
15,COCCC(=O)OC,inactive
16,Cc1ccc([N+](=O)[O-])c(C)c1,inactive
17,CO[Si](C)(CCC(F)(F)C(F)(F)C(F)(F)C(F)(F)C(F)(F)C(F)(F)F)OC,inactive
18,CC(=O)C=O,inactive
19,CC(C)C(=O)OCc1ccccc1,inactive
20,OCCCc1cccnc1,inactive
